Activity calls are given as the source filed them. The rule behind the calls is not given here.
The molecules below were run against Serine/threonine-protein kinase pim-1 (Homo sapiens) (UniProt P11309) (assay: PIM1 kinase ligand binding by thermal shift, biophysical, human, melting temperature shift (AID 393)). Settings: Thermal shift assay, active compounds read high; at 10 µM, protein 2 µM, buffer 10 mM PIPES, pH 6.5, NaCl 150 mM unless noted.
Chain of Serine/threonine-protein kinase pim-1 (Homo sapiens) (P11309 whole entry, looked up): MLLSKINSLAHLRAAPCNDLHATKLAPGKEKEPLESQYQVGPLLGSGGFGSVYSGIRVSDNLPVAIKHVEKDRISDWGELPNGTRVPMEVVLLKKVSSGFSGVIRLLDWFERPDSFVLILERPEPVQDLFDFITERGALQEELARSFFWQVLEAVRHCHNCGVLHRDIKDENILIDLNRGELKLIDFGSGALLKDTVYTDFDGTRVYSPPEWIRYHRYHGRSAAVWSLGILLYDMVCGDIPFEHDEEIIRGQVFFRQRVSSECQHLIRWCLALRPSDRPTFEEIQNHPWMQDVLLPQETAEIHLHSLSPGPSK

Tm shift, active:
OCC(O)CCO/N=C1/C(c2c(O)[nH]c3ccccc23)=Nc2ccccc21 (stereo unspecified) 4.1 Celsius [at 10 µM, protein 2 µM, buffer 10 mM Na Citrate, pH 6.5, NaCl 150 mM]
CC(C)[C@@H](CO)Nc1ccc2ncc(-c3ccc(C#N)cc3)n2n1 4.53 Celsius
O=C1Nc2ccc(I)cc2/C1=C/c1cc(Br)c(O)c(Br)c1 7.2 Celsius [at 10 µM, protein 2 µM, buffer 10 mM Na Citrate, pH 6.5, NaCl 150 mM]
Oc1cc(O)cc(/C=C/c2ccc(O)c(O)c2)c1 3.2 Celsius [at 10 µM, protein 2 µM, buffer 10 mM Na Citrate, pH 6.5, NaCl 150 mM]
Oc1cccc(-c2cnc3ccc(NCC4CC4)nn23)c1 4.42 Celsius
COc1cncc(-c2cnc3ccc(NC4CCOCC4)nn23)c1 3.31 Celsius
CCCCc1c(-c2ccc(O)cc2)[nH]c2nccnc12 4 Celsius [at 10 µM, protein 2 µM, buffer 10 mM Na Citrate, pH 6.5, NaCl 150 mM]
CCC(CO)Nc1ccc2ncc(-c3cccc(C(C)=O)c3)n2n1 (stereo unspecified) 6.85 Celsius
Cc1cc(Br)c2c(c1)=C(c1[nH]c(=S)[nH]c1O)C(=O)N=2 4.68 Celsius
CC(C)[C@@H](CO)Nc1ccc2ncc(-c3cccc(Cl)c3)n2n1 6.86 Celsius
c1ccc(-c2cnc3ccc(NCc4ccco4)nn23)cc1 3.07 Celsius [at 5 µM, protein 1 µM, buffer 10 mM HEPES]
O=c1[nH]c2ncc(-c3cccnc3)nc2n1C1CCCC1 3.12 Celsius [at 10 µM, protein 2 µM, buffer 25 mM HEPES, pH 7.5, NaCl 250 mM]
FC(F)(F)Oc1cccc(-c2cnc3ccc(NCC4CC4)nn23)c1 7.73 Celsius
CC(O)(O)C1(O)C[C@@H]2O[C@@]1(C)n1c3ccccc3c3c4c(c5c6ccccc6n2c5c31)C(=O)NC4 (stereo partly specified) 4.3 Celsius [at 10 µM, protein 2 µM, buffer 10 mM Na Citrate, pH 6.5, NaCl 150 mM]
CC(=O)Nc1cccc(-c2cnc3ccc(NC4CCOCC4)nn23)c1 3.48 Celsius
CCC(CO)Nc1ccc2ncc(-c3ccc(F)c(Cl)c3)n2n1 (stereo unspecified) 9.05 Celsius
Cc1ccc2c(c1)=C(c1[nH]c(=S)[nH]c1O)C(=O)N=2 6.4 Celsius
O=C1NC(=O)C(c2c[nH]c3ccccc23)=C1c1c[nH]c2ccccc12 5.8 Celsius [at 10 µM, protein 2 µM, buffer 10 mM Na Citrate, pH 6.5, NaCl 150 mM]
Fc1ccc(CNc2ccc3ncc(-c4ccco4)n3n2)cc1 6.35 Celsius [at 5 µM, protein 1 µM, buffer 10 mM HEPES]
Clc1cccc(-c2cnc3ccc(NCCc4ccccn4)nn23)c1 7.06 Celsius [at 5 µM, protein 1 µM, buffer 10 mM HEPES]
CCC(CO)Nc1ccc2ncc(-c3ccc(O)cc3)n2n1 (stereo unspecified) 6.96 Celsius
